Screens from PubChem BioAssay.
MITF TRPM1 HTS: activators of MITF-driven TRPM1 promoter reporter, primary screen, cell-based, SK-MEL-5, luciferase, single point. SK-MEL-5 TRPM1-promoter luciferase, 24 h; % of positive control, neutral wells = 0. 300,000 compounds, 0.75% hits. activation, % at 12.5 µM;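 active = mean activation of at least 80% with every replicate also reaching 80%; inconclusive = mean reaches 80% but some replicate falls short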;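 note: 0% = neutral control wells and 100% = parthenolide positive control wells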
TRPM1 prom inh: inhibitors of MITF-dependent TRPM1 promoter reporter, primary screen, cell-based, SK-MEL-5, single point, luciferase. 330,000 compounds, 0.83% hits. SK-MEL-5 TRPM1 promoter luciferase, 24 h. inhibition, % at 12.5 µM. AID 488899, 2010;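 active = mean inhibition across replicates of 60% or more, whatever share of single replicates reaches that level; inconclusive = some that reach 60%, reason not given; inactive = mean inhibition across replicates below 60%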
EBV LMP1 NFkB: EBV LMP1-driven NF-kappaB luciferase reporter inhibitors, primary screen, cell-based, luminescence, single point; 350,000 compounds, 0.69% hits; LMP1-induced NF-kappaB luciferase reporter cells; inhibition, % at 12.5 µM; AID 504558, 2011; in the data active = inhibition above about 41%; inconclusive = no clear call, values can overlap the other calls;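 note: 0% = neutral control wells and 100% = reference inhibitor control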
esBAF inh: Bmi1 luciferase reporter increase in mESCs, primary screen, esBAF inhibitor project, mouse ES cells, Bmi1 luciferase knock-in, single point; 24 h; 100% = twice the neutral-well signal; reporter increase, % at 12.5 µM; 350,000 compounds, 2% hits; in the data active = activation above about 40%; inconclusive = no clear call, values can overlap the other calls;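 note: 0% = median of the plate's neutral control wells and 100% = double that signal; a rise in the Bmi1 reporter signal indicates esBAF inhibition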
Wnt act: Wnt/beta-catenin pathway activators, primary screen, cell-based, plate reader, single point; Wnt/beta-catenin reporter cell assay, activator; activation, % at 9.35 µM; 300,000 compounds, 1.2% hits; AID 743398, 2014; in the data active = activation above about 30%, passing the limit was not always enough; inconclusive = no clear call, values can overlap the other calls;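 note: 0% = neutral control wells and 100% = positive control wells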
Statin myotox sup: suppressors of statin myotoxicity in C2C12 myotubes, primary screen, cell-based, single point, plate reader; C2C12 myotubes + simvastatin, ATP luminescence, 48 h; scaled: DMSO 0, geranylgeraniol control 100; rescue of ATP level, % at 7.49 µM; 330,000 compounds, 0.78% hits;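 active = mean ATP rescue above about 67%, or every replicate alone reaching that limit, limit read from the data, passing the limit was not always enough; inconclusive = no clear call, values can overlap the other calls; inactive = mean under the limit and some replicate under it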;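 note: myotubes were challenged with 10 µM simvastatin during compound exposure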
Active calls of the source: *; ? = inconclusive; nt = no result shown. Only some compounds are listed: those with a hit (about 4% of all), similar ones and a draw of the others.

SMILES	MITF TRPM1 HTS	TRPM1 prom inh	EBV LMP1 NFkB	esBAF inh	Wnt act	Statin myotox sup
COc1ccc(CNC(=O)COc2ccc(OC)cc2)cc1	-3	2	-4	-3	0	25
Cc1cc(C)cc(NC(=O)c2ccc(CSc3nnc(C)s3)cc2)c1	25	-23	-13	39	-1	122*
CC[C@@H](C(=O)[C@@H](C)[C@@H](O)[C@H](C)[C@@H]1O[C@@H]([C@@H](CC)C(=O)O)CC[C@@H]1C)[C@H]1O[C@]2(C=C[C@@H](O)[C@]3(CC[C@@](C)([C@H]4CC[C@](O)(CC)[C@H](C)O4)O3)O2)[C@H](C)C[C@@H]1C	-77	78*	-4	-54	-30	-135
C#CCOCCOCCOCCNc1nc(N2CCN(C(=O)[C@H](C(C)C)n3cc(CCO)nn3)CC2)nc(N2CCN(C(=O)[C@H]([C@@H](C)CC)n3cc(CCCCN)nn3)CC2)n1	-6	8	-14	3	-1	7
O=C(c1ccco1)N1CCN(C(=O)c2ccc(-c3ccc(Cl)cc3)o2)CC1	15	-12	-2	-3	2	0
CCCOC1CCCN(C(=O)c2ccc3oc(C(C)C)nc3c2)C1 (stereo not given)	19	-20	-14	44*	-1	-5
C[C@@H]1CN([C@H](C)CO)C(=O)Cc2cc(NC(=O)CCC(F)(F)F)ccc2O[C@H]1CN(C)Cc1ccc(Oc2ccccc2)cc1	nt	nt	nt	9	nt	102*
Cc1cc(C)n(CC(=O)N2c3ccccc3Sc3ccccc32)n1	-3	2	-8	-5	1	119*
CC(C)CNC(=O)c1ccccc1NC(=O)c1ccccc1N(C)S(C)(=O)=O	-4	1	0	2	nt	6
CCOc1cc(/C=N/Nc2cc(C)nc(-n3nc(C)cc3C)n2)ccc1O	-57	?	70*	-1	-1	-22
O=C(COc1ccc(Cl)cc1Cl)N(c1ccccn1)C1CCCCC1	10	-10	2	nt	0	nt
COc1ccc(OC)c(C(c2nnnn2Cc2ccccc2)N2CCC(C(N)=O)CC2)c1 (stereo not given)	8	-5	0	2	nt	-1
Cc1noc(C)c1S(=O)(=O)Nc1ccc2c(c1)C(=O)N([C@H](C)CO)C[C@H](C)[C@H](CN(C)C(=O)c1ccncc1)OCCCC[C@@H](C)O2	nt	nt	nt	2	nt	nt
Cc1ccccc1S(=O)(=O)/N=C(/Nc1nc2ccccc2s1)c1ccccc1	98*	-96	-40	62*	53*	-1
Cc1nc(-c2ccc(Cl)cc2)sc1C1(C)CC(c2cccc(F)c2)=NO1 (stereo not given)	48	-48	-6	46*	7	12
O=C(Nc1cccc2c1CCCC2)c1ccc(Cl)c([N+](=O)[O-])c1	1	-3	0	nt	16	nt
O=C(Cc1nc(=O)c2ccccc2s1)Nc1ccccc1	nt	-63	-59	62*	nt	-21
COc1ccc(NC(=O)CSc2nnc(NC(C)=O)s2)c([N+](=O)[O-])c1	19	-17	-11	nt	3	nt
O=C(/C=C/c1ccco1)Nc1cccnc1	42	-41	-12	nt	53*	nt
CCOc1ccc(N2CC(O)=C(c3nc4ccccc4c(=O)[nH]3)C2=N)cc1	12	-10	46*	nt	-1	nt
COCc1nc2ccccc2n1CCCOc1ccccc1	nt	-8	-2	8	-2	127*
Cc1cccc(NC(=O)CNC(=O)COc2ccc(-c3ccc(C#N)cc3)cc2)c1C	8	-4	7	nt	-7	nt
CCN1CCN(CCNC(=O)c2ccc3c(c2)N(Cc2ccc(F)cc2)C(=O)/C(=C/c2ccccc2)S3)CC1	-91	92*	-61	-87	2	13
CN(C(=O)CSc1nc2ccccc2o1)C1CCCCC1	?	-90	-34	23	57*	15
Cn1c(N)c(C(=O)CSc2nnc(-c3cccs3)n2C2CC2)c(=O)[nH]c1=O	-2	2	-6	nt	-4	nt
COc1cc(/C=N/Nc2ccc(Cl)c(C(=O)O)c2)ccc1OC(=O)c1cccs1	-5	15	-4	14	37*	3
CCCS(=O)(=O)N1CCCC(C(=O)NC2CCCC(C)C2C)C1 (stereo not given)	-1	5	60*	3	nt	-2
CCOc1[nH]n(-c2ccccc2)c(=O)c1C=Nc1ccccc1	-16	22	-2	7	-5	4
COC(=O)c1ccc2c(=O)[nH]c(CSc3nnc(C(F)(F)F)n3C)nc2c1	3	-5	8	nt	-4	nt
